Some test systems named below: HCT-15 colon; HT29 colon; SNB-75 CNS; SNB-19 CNS; U251 CNS; PC-3 prostate; SK-MEL-5 melanoma; UACC-62 melanoma; LOX IMVI melanoma; SK-MEL-28 melanoma.
What all share (assay): NCI-60 one-dose screen, 48 h (100 = growth as untreated, 0 = no growth, -100 = all killed)
Settings in all cases: 10 µM

SMILES strings stand for the structures. The panel holds about 83,000 compounds, 20% with a hit somewhere; the sample as a whole holds those more often.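 Method: cells in 96-well plates; compound added at one concentration; 48 h incubation; percent growth measured; values under 10 scored active.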 Values without a mark were called inactive. The source made the active and inactive calls.

As to `Cc1nc2scc(-c3ccc(Cl)cc3)n2c(=O)c1CCN1CCOCC1`, the growth in the assay on HCT-15 colon was 105%; with HT29 colon, 105%; in the assay on SNB-75 CNS, 84.6%; with SNB-19 CNS, 94.6%; with U251 CNS it was 96.7%; in the assay on PC-3 prostate, 87.5%. Further, the growth in the assay with SK-MEL-5 melanoma was 94.5%; in the assay with UACC-62 melanoma, 85.6%; in the assay on LOX IMVI melanoma, 97.5%; in the assay with SK-MEL-28 melanoma, 102%.

With `CCCCCCN=C(N)CCCCCCCCCCC(N)=NCCCCCC`, the growth is 31.8% in the assay on HCT-15 colon; 14% in the assay on HT29 colon; 23.8% in the assay with SNB-75 CNS; 18.4% in the assay on SNB-19 CNS; 14.8% in the assay with U251 CNS; 23.8% with PC-3 prostate. The growth in the assay with SK-MEL-5 melanoma was 20%; in the assay on UACC-62 melanoma, 40.9%; in the assay on LOX IMVI melanoma, 37.2%; in the assay with SK-MEL-28 melanoma, 55.8%.

Take `Cc1nc(Nc2nc3ccccc3o2)nc(-c2cccc([N+](=O)[O-])c2)c1C(=O)Nc1ccc(F)c(Cl)c1`: the growth is 15.5% in the assay with HCT-15 colon; 6.31% (active) in the assay with HT29 colon; 17.8% in the assay with SNB-75 CNS; 11.7% with SNB-19 CNS; 3.14% (active) in the assay with U251 CNS; 6.84% (active) in the assay with PC-3 prostate. Also, the growth was 0.624% (active) with SK-MEL-5 melanoma, 17.1% in the assay with UACC-62 melanoma, 0.0269% (active) with LOX IMVI melanoma and 13.2% in the assay on SK-MEL-28 melanoma.

In the case of `O=C(Nc1cccc(C(F)(F)F)c1)C(Cl)Cl`, the growth is 94% with HCT-15 colon; 92.2% in the assay on HT29 colon; 91.3% in the assay on SNB-75 CNS; 99% in the assay with SNB-19 CNS; 102% in the assay with U251 CNS; 95.1% in the assay on PC-3 prostate. Moreover, the growth in the assay with SK-MEL-5 melanoma was 103%; in the assay on UACC-62 melanoma, 105%; in the assay with LOX IMVI melanoma, 101%; in the assay with SK-MEL-28 melanoma, 104%.

Turning to `CC(C)CCN(CCCNc1c2c(nc3cc(Cl)ccc13)CCCC2)CCC(C)C`, the growth in the assay with HCT-15 colon was 44.5%; with HT29 colon, 23%; in the assay on SNB-75 CNS, 84.4%; in the assay on SNB-19 CNS it was 90.6%; in the assay on U251 CNS it was 59.4%; with PC-3 prostate it was 56.8%. Moreover, the growth with SK-MEL-5 melanoma was 57.8%; in the assay on UACC-62 melanoma it was 82.8%; with LOX IMVI melanoma, 51%; in the assay with SK-MEL-28 melanoma, 83.4%.

As to `COc1ccc(NC(=O)c2sc3nc4c(cc3c2N)C(O)CCC4)cc1` (stereo not given), the growth is 95.5% in the assay on HCT-15 colon; 97.8% in the assay on HT29 colon; 110% in the assay on SNB-75 CNS; 97.1% in the assay with SNB-19 CNS; 105% in the assay with U251 CNS; 95.7% in the assay with PC-3 prostate. Moreover, the growth was 99.5% in the assay on SK-MEL-5 melanoma, 98.9% in the assay with UACC-62 melanoma, 102% in the assay on LOX IMVI melanoma and 102% in the assay with SK-MEL-28 melanoma.

Take `Nc1ccc(C2=CC(c3ccc(Cl)cc3)N3C=CSC3=N2)cc1` (stereo not given): the growth was -57.7% (active) in the assay on HCT-15 colon; -42.9% (active) in the assay with HT29 colon; -15.6% (active) in the assay on SNB-75 CNS; -65.2% (active) in the assay with SNB-19 CNS; -83.5% (active) in the assay on U251 CNS; -28.1% (active) in the assay on PC-3 prostate. The growth in the assay with SK-MEL-5 melanoma was -97.6% (active); in the assay with UACC-62 melanoma, -67.1% (active); with LOX IMVI melanoma it was -83.3% (active); in the assay on SK-MEL-28 melanoma, -89.7% (active).

For `COc1ccccc1NC1=C(N2CCCCC2)C(=O)c2ccccc2C1=O`, the growth with HCT-15 colon is 86.1%; with HT29 colon, 70.6%; in the assay with SNB-75 CNS it was 71.1%; in the assay with SNB-19 CNS, 90.2%; in the assay on U251 CNS it was 84.5%; in the assay on PC-3 prostate it was 33.5%. Moreover, the growth in the assay on SK-MEL-5 melanoma was 69%; with UACC-62 melanoma, 81.4%; in the assay on LOX IMVI melanoma, 86.8%; in the assay with SK-MEL-28 melanoma it was 96.1%.

Turning to `CC(=O)OC1Oc2ccccc2-c2oc(=O)c(-c3ccc(F)cc3)cc21` (stereo not given), the growth in the assay on HCT-15 colon is 95.8%; with HT29 colon, 99%; with SNB-75 CNS, 71.8%; in the assay on SNB-19 CNS, 100%; with U251 CNS, 76.2%; with PC-3 prostate, 110%. Further, the growth in the assay on SK-MEL-5 melanoma was -35.4% (active); with UACC-62 melanoma it was 50%; in the assay on LOX IMVI melanoma it was 85.3%; in the assay on SK-MEL-28 melanoma it was 96.7%.

As for `Nc1c(CNCc2nnn(Cc3ccccc3)c2N)nnn1Cc1ccccc1`, the growth in the assay on HCT-15 colon was 93.9%; in the assay on HT29 colon, 105%; in the assay on SNB-75 CNS, 99%; in the assay on SNB-19 CNS, 103%; with U251 CNS, 97.6%; in the assay on PC-3 prostate, 98.9%. Moreover, the growth was 104% in the assay on SK-MEL-5 melanoma, 102% in the assay with UACC-62 melanoma, 95.3% in the assay with LOX IMVI melanoma and 115% in the assay with SK-MEL-28 melanoma.

As to `Cc1ccc(/C=C2\CN(Cc3cn(CCNc4ccnc5cc(Cl)ccc45)nn3)C/C(=C\c3ccc(C)cc3)C2=O)cc1`, the growth is -29.4% (active) in the assay on HCT-15 colon; -45.1% (active) with HT29 colon; 18.1% in the assay on SNB-75 CNS; -29.8% (active) in the assay on SNB-19 CNS; -73.7% (active) in the assay on U251 CNS; -32.4% (active) in the assay with PC-3 prostate. In addition, the growth with SK-MEL-5 melanoma was -90.5% (active); in the assay on UACC-62 melanoma, -58.4% (active); in the assay on LOX IMVI melanoma, -82.9% (active); in the assay on SK-MEL-28 melanoma, -83.5% (active).

Turning to `Cc1ccc(C)c2c1sc1nc3n[nH]c(N)c3c(=N)n12`, the growth was 102% in the assay on HCT-15 colon; 111% with HT29 colon; 88.5% in the assay on SNB-75 CNS; 99% in the assay on SNB-19 CNS; 100% in the assay on U251 CNS; 85.7% with PC-3 prostate. For the same molecule, the growth in the assay on SK-MEL-5 melanoma was 99.3%; with UACC-62 melanoma, 108%; in the assay with LOX IMVI melanoma, 96.2%; with SK-MEL-28 melanoma, 106%.

Turning to `CCc1c(C)[nH]c(=O)c(C(N)=O)c1C#N`, the growth is 95.4% in the assay with HCT-15 colon; 96.6% with HT29 colon; 99.9% with SNB-75 CNS; 90.1% with SNB-19 CNS; 99.4% with U251 CNS; 99.4% in the assay on PC-3 prostate. Moreover, the growth in the assay with SK-MEL-5 melanoma was 103%; in the assay with UACC-62 melanoma, 88.4%; with LOX IMVI melanoma, 109%; in the assay with SK-MEL-28 melanoma, 114%.

On to `CCOC(=O)C1=C(Nc2ccc(OC)cc2)C(N)=NC1=N`, for which the growth in the assay with HCT-15 colon was 22%; in the assay with HT29 colon it was 11.7%; in the assay with SNB-75 CNS it was 51.9%; in the assay on SNB-19 CNS, 66.8%; with U251 CNS it was 51.7%; with PC-3 prostate, 40.5%. Moreover, the growth in the assay on SK-MEL-5 melanoma is 21.5%; in the assay on UACC-62 melanoma, 30.4%; with LOX IMVI melanoma, 52%; in the assay with SK-MEL-28 melanoma, 67.3%.

The record behind these values is PubChem BioAssay (NCI).
